Rab9 promoter act – qHTS Assay for Rab9 Promoter Activators. Huh7 Rab9 promoter-luciferase reporter, luminescence, 24 h. Potency, µM (series often up to 9.22 µM), for inactives: top-dose activation, negative = inhibition, usual class: activators. 320,000 compounds, 2.8% hits. AID 485297, 2010; also: % of control where 0% means no effect; nearly all actives have a fitted effect of over 60% in size
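Huh7 cells stably carrying Rab9 promoter–luciferase reporter, plated 1500 cells/well, compound added after 2 h and incubated 24 h at 37 °C; luciferase luminescence then read after 10 min with detection reagent.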
ELG1 genotoxic – qHTS screen for small molecules that induce genotoxicity in human embryonic kidney (HEK293T) cells expressing luciferase-tagged ELG1; HEK293T ELG1-luciferase reporter, luminescence, 16 h; Potency, µM (highest dose often 46 µM), without a hit: top-dose activity change, positive = activation, actives largely listed as activators; 330,000 compounds, 1.3% hits; also: % of control where 0% means no effect; nearly all actives have a fitted effect of over 60% in size
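16 hr compound incubation (37 °C, 5% CO2) of HEK293T cells carrying luciferase-tagged ELG1; luciferase then measured by ONE-Glo luminescence after 30 min at RT.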
FLuc modulator – qHTS profiling assay for firefly luciferase inhibitor/activator using purifed enzyme and Km concentrations of substrates (counterscreen for miR-21 project). Potency, µM (doses to about 57.5 µM), inactives show top-dose activity change, negative = inhibition, hits mostly inhibitors. purified FLuc, Km substrates, luminescence inhibition. 360,000 compounds, 6.9% hits;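 also: plate controls were vehicle for no effect and reference inhibitor for full effect; nearly all actives have a fitted effect of over 55% in size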
Target sequence (P08659 whole entry, looked up): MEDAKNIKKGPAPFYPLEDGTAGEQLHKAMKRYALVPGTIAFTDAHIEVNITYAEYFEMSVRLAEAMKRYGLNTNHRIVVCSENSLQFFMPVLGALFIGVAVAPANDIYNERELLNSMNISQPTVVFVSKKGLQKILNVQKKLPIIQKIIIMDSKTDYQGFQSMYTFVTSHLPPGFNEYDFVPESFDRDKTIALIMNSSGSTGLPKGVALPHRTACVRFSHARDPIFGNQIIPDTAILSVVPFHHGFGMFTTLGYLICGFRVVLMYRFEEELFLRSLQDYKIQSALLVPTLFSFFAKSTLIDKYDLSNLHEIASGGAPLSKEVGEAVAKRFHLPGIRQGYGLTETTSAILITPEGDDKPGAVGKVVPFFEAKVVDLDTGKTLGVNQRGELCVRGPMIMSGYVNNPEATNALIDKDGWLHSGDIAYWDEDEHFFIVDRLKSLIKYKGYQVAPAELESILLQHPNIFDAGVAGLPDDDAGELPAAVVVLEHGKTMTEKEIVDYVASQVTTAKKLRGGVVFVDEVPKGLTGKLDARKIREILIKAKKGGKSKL
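Purified P. pyralis luciferase, 10 nM final, with Km-level 10 uM D-luciferin and 10 uM ATP in 50 mM Tris acetate pH 7.5, 10 mM Mg acetate, 0.01% Tween-20, 0.05% BSA; 6-point qHTS titration about 60 µM downward; luminescence read.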
SMN2 splice enh – qHTS Assay for Enhancers of SMN2 Splice Variant Expression; HEK293 SMN2-luciferase splicing reporter, luminescence, 30-36 h; 210,000 compounds, 2.8% hits; Potency, µM (highest dose often 46.1 µM), for the others: at the top dose activity change, positive = activation, usual class: activators; also: % of control where 0% means no effect; nearly all actives have a fitted effect of over 55% in size
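HEK293 cells carry an SMN2 minigene-luciferase reporter in which exon 7 inclusion puts luciferase in frame. Cells were seeded at 2000 cells/well, attached for 10-12 hours, then exposed to compounds for 30-36 hours at 37C before ONE-Glo luminescence.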
uPA generation – qHTS for Inhibitors of Cell Surface uPA Generation. cell surface uPA generation assay, qHTS. Potency, µM (doses to about 38.3 µM), for inactives: at the top dose activity change, negative = inhibition, most hits filed as inhibitors. 330,000 compounds, 0.31% hits; active = well fitted inhibition curve with a large enough effect; inconclusive = small, poorly fitted or top-dose-only effect; inactive = no such curve, though single readings can be large or run the other way; tested in mouse RAW 264.7 cells; also: % is scaled to controls: 0 for no effect and ±100 for the full control effect; nearly all actives have a fitted effect of over 55% in size
NPC1 promoter act – qHTS Assay for NPC1 Promoter Activators; Huh7 NPC1 promoter luciferase reporter, 24 h; Potency, µM (series often up to 9.22 µM), for the others: top-dose activation, actives largely listed as activators; 320,000 compounds, 2.4% hits; AID 485313, 2010; also: % of control where 0% means no effect; nearly all actives have a fitted effect of over 60% in size
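Huh7 cells stably carrying NPC1 promoter–luciferase, plated in Opti-MEM with 10% FBS for 2 h, were exposed to compound in DMSO for 24 h at 37 °C; luciferase reagent was added for 10 min and luminescence read.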
An asterisk follows results filed as active; [ ] = dose if it differs, or a comment. This is a sample that favours compounds with a hit; in the whole collection about 7.3% have one here. Unless noted, calls follow the shape of the dose curve; as a rule, active = well fitted curve in the direction sought with a large enough effect; inconclusive = small, poorly fitted or top-dose-only effect, or another doubt; inactive = no such curve, though single readings can be large; an effect the other way counts as inactive or inconclusive. Potency is read from the fitted curve at half-maximal effect.

What do the screens show for `CCOc1ccc(S(=O)(=O)Nc2cccc(-c3ccc(N4CCC(C)CC4)nn3)c2)cc1`?
FLuc modulator: 2.69µM*

What do the screens show for `COc1cccc(/C=N/NC(=S)Nc2cccc(C(=O)O)c2)c1`?
Rab9 promoter act: 3.16µM*; ELG1 genotoxic: 1.4%; FLuc modulator: 1.69µM*; SMN2 splice enh: 14.1µM*; uPA generation: -22.0%; NPC1 promoter act: 2µM*

How did Cc1ccc(C)c(NC(=O)CSc2nc3c([nH]c4ccccc43)c(=O)n2-c2ccc(F)cc2)c1 do in these assays?
FLuc modulator: 0.3%

How did CCOCCc1nn2c(=O)cc(COC(=O)c3cccs3)nc2s1 do in these assays?
FLuc modulator: 1.1%

How did COc1ccccc1CNC(=O)CCC1N=C2c3ccccc3N=C(SCC(=O)NCCc3ccc(OC)c(OC)c3)N2C1=O (stereo not drawn) do in these assays?
FLuc modulator: -3.4%

What do the screens show for `Cc1ccc(Nc2ncc3c(n2)CC(C)CC3=O)c(C)c1` (stereo not drawn)?
Rab9 promoter act: inconclusive; ELG1 genotoxic: 7.3µM*; FLuc modulator: 7.57µM*; uPA generation: -15.9%; NPC1 promoter act: 27.1%

Results for COC(=O)Cn1c(SCc2ccccc2)nc2ccccc21 ?
Rab9 promoter act: 11.7%; ELG1 genotoxic: inconclusive; FLuc modulator: 15.1µM*; SMN2 splice enh: 12.5%; uPA generation: 2.0%; NPC1 promoter act: 21.7%

How did CCN(CC)c1ccc(/C=N/N=C(N)N)c(O)c1 do in these assays?
Rab9 promoter act: -19.2%; ELG1 genotoxic: 9.9%; FLuc modulator: -5.0%; SMN2 splice enh: -36.8%; uPA generation: inconclusive; NPC1 promoter act: -11.2%

What do the screens show for `COc1ccc(N2CCN(Cc3nc4ccsc4c(=O)[nH]3)CC2)cc1`?
Rab9 promoter act: -2.0%; ELG1 genotoxic: -0.8%; FLuc modulator: -1.6%; SMN2 splice enh: 4.5%; NPC1 promoter act: -3.8%

Results for O=C(COc1ccc(Br)cc1Cl)NC(=O)NC1CCCC1 ?
Rab9 promoter act: inconclusive; ELG1 genotoxic: inconclusive; FLuc modulator: 9.53µM*; uPA generation: 1.3%; NPC1 promoter act: 29.3%

Results for CN(C)c1ccc(C2CC(c3ccccc3)=Nc3nc(-c4ccccc4)cn32)cc1 (stereo not drawn) ?
Rab9 promoter act: 2.1%; ELG1 genotoxic: 4.5%; FLuc modulator: 13.5µM*; SMN2 splice enh: 28.4%; NPC1 promoter act: -1.1%

How did C/C=C\C=C/C(=O)Nc1cccc(C2=NOC3(C2)C[C@H](C(N)=O)N(C(=O)CC)C3)c1 (stereo partly drawn) do in these assays?
Rab9 promoter act: 3.2%; ELG1 genotoxic: -0.4%; FLuc modulator: 19µM*; uPA generation: -6.5%; NPC1 promoter act: 1.4%

What do the screens show for `Cc1ccc(-n2[nH]c(=O)c(-c3ccccn3)c2C)cc1`?
Rab9 promoter act: 0.447µM*; ELG1 genotoxic: inconclusive; FLuc modulator: 0.301µM*; uPA generation: -14.9%; NPC1 promoter act: inconclusive

Results for Cc1ccc2nc3c(cc2c1)c(NS(=O)(=O)c1ccccc1)nn3CC(C)C ?
Rab9 promoter act: -12.7%; ELG1 genotoxic: -0.3%; FLuc modulator: -6.9%; SMN2 splice enh: -6.2%; uPA generation: 0.6%; NPC1 promoter act: -0.2%

How did N[C@H](C(=O)O)[C@@H]1[C@@H](C(=O)O)C1(F)F do in these assays?
SMN2 splice enh: -11.2%

Results for COc1ccc2oc(C(=O)Nc3nnc(C)s3)c(C)c2c1 ?
Rab9 promoter act: 0.708µM*; ELG1 genotoxic: 3.26µM*; FLuc modulator: 0.601µM*; uPA generation: -5.1%; NPC1 promoter act: inconclusive

What do the screens show for `CCOC(=O)c1c(C)oc2nc(C)nc(NCCc3ccc(S(N)(=O)=O)cc3)c12`?
FLuc modulator: -9.0%

How did O=C(Nc1ccc2ccccc2c1)c1cnccn1 do in these assays?
Rab9 promoter act: 1µM*; ELG1 genotoxic: inconclusive; FLuc modulator: inconclusive; SMN2 splice enh: 11.2µM*; NPC1 promoter act: 3.55µM*

What do the screens show for `Cn1cc(S(=O)(=O)c2cccc(Cl)c2)c(=O)c2cc(F)c(N3CCN(c4ccc(F)cc4)CC3)cc21`?
FLuc modulator: -4.8%

Results for Cc1ccc(C(=O)Nc2nnc(Cc3ccccc3)s2)cc1 ?
Rab9 promoter act: 1.0%[1.84 µM]; ELG1 genotoxic: -0.6%; FLuc modulator: 5.8%; uPA generation: 10.9%; NPC1 promoter act: -0.1%

What do the screens show for `Cc1ccc(OCc2nc(-c3ccc(C(=O)N4CCN(c5cc(Cl)ccc5C)CC4)cc3)oc2C)cc1`?
FLuc modulator: 3.0%; SMN2 splice enh: -3.1%

How did Cc1cc(C)cc(NC(=O)c2ccc(CSc3nnnn3C)cc2)c1 do in these assays?
Rab9 promoter act: 18.6%; ELG1 genotoxic: -0.3%; FLuc modulator: 13.5µM*; SMN2 splice enh: -10.9%; uPA generation: -0.3%; NPC1 promoter act: 9.0%

Results for O=C(O)c1cccc(NC(=S)NC(=O)c2ccncc2)c1 ?
Rab9 promoter act: 2.0%; ELG1 genotoxic: 4.3%; FLuc modulator: inconclusive; SMN2 splice enh: 8.0%; uPA generation: 2.6%; NPC1 promoter act: -0.7%

Results for COc1cccc2cc(C(=O)Nc3ccc(C)cc3)c(=O)oc12 ?
FLuc modulator: 0.379µM*; SMN2 splice enh: 14.3%

Results for COc1ccccc1N1CCN(C(=O)c2cc3c(=O)oc4ccccc4c3s2)CC1 ?
FLuc modulator: -0.3%; SMN2 splice enh: 1.7%

How did CSC1=NC2(CCN(C(=O)NC3CCCCC3)CC2)N=C1c1ccc(C)c(C)c1 do in these assays?
FLuc modulator: -19.9%

What do the screens show for `CC(c1ccccc1)N1C(=O)c2ccc(C(=O)Nc3ccc(Br)cc3C(=O)O)cc2C1=O` (stereo not drawn)?
Rab9 promoter act: -1.9%; ELG1 genotoxic: -9.4%; FLuc modulator: 2.0%; uPA generation: -0.5%; NPC1 promoter act: 0.4%

How did CSc1ccccc1C(=O)NCCOc1ccccc1C do in these assays?
Rab9 promoter act: -1.8%; ELG1 genotoxic: -3.5%; FLuc modulator: 4.1%; SMN2 splice enh: -9.5%; uPA generation: 1.6%; NPC1 promoter act: -1.1%
